# Assay results: PMC5540273 (PLoS ONE, 2017)
# Columns and labels:
# Details in all cases: concentration: 1 μM,replicates: in singlicate; n = 1
# RIOK1 = tested on: RIOK1
# RIOK2 = tested on: RIOK2
# RIOK3 = tested on: RIOK3
# RIPK1 = tested on: RIPK1
# RIPK2 = tested on: RIPK2
# RIPK4 = tested on: RIPK4
# RIPK5 = tested on: RIPK5
# ROCK1 = tested on: ROCK1
# ROCK2 = tested on: ROCK2
# ROS1 = tested on: ROS1
# [1] = tested on: RPS6KA4(Kin.Dom.1-N-terminal)
# [2] = tested on: RPS6KA4(Kin.Dom.2-C-terminal)
# [3] = tested on: RPS6KA5(Kin.Dom.1-N-terminal)
# [4] = tested on: RPS6KA5(Kin.Dom.2-C-terminal)
# [5] = tested on: T1, RSK1(Kin.Dom.1-N-terminal)
# T1 construct: gene RPS6KA1
# [6] = tested on: T2, RSK1(Kin.Dom.2-C-terminal)
# T2 construct: gene RPS6KA1
# [7] = tested on: T3, RSK2(Kin.Dom.1-N-terminal)
# T3 construct: gene RPS6KA3
# [8] = tested on: T4, RSK2(Kin.Dom.2-C-terminal)
# T4 construct: gene RPS6KA3
# [9] = tested on: T5, RSK3(Kin.Dom.1-N-terminal)
# T5 construct: gene RPS6KA2
# [10] = tested on: T6, RSK3(Kin.Dom.2-C-terminal)
# T6 construct: gene RPS6KA2
# 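Further: KINOMEscan kinase panel screen.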
SMILES,%Inh (RIOK1) [%],%Inh (RIOK2) [%],%Inh (RIOK3) [%],%Inh (RIPK1) [%],%Inh (RIPK2) [%],%Inh (RIPK4) [%],%Inh (RIPK5) [%],%Inh (ROCK1) [%],%Inh (ROCK2) [%],%Inh (ROS1) [%],%Inh [1] [%],%Inh [2] [%],%Inh [3] [%],%Inh [4] [%],%Inh [5] [%],%Inh [6] [%],%Inh [7] [%],%Inh [8] [%],%Inh [9] [%],%Inh [10] [%]
C[C@@H](Oc1cc(-n2cnc3cc(-c4ccncc4)ccc32)sc1C(N)=O)c1ccccc1Cl [GSK479719],94.1,9,100,0,17,8,37,3,49,8,46,0,9,0,11,7,42,4,30,21
C[C@@H](Oc1cc(-n2cnc3cc(-c4cnn(C)c4)ccc32)sc1C(N)=O)c1ccccc1Cl [GSK580432],100,25,82,39,10,0,15,14,11,27,82,0,5,6,45,0,60,2,77,0
CN1CCN(CCCNc2nccc(-c3c(-c4ccc(F)cc4)nn4cc(C(N)=O)ccc34)n2)CC1 [GW622475],46,27,36,10,85,28,0,0,20,4,13,0,19,14,28,63,0,100,12,14
Nc1nccc(-c2ccc3c(N)n[nH]c3c2)n1 [GSK1034945],96.5,52,91.2,3,14,77,0,,56,0,0,81,7,62,4,32,29,22,31,1
Cn1ccc2ncnc(Oc3ccc(NC(=O)Nc4cnn(C(C)(C)C)c4)c(Cl)c3)c21,4,29,0,12,40,0,0,6,0,0,0,5,32,0,0,27,11,0,0,9
CCn1c(-c2nonc2N)nc2cncc(CNC3CCNCC3)c21.Cl [SB-747651],30,0,6,0,5,19,0,,,0,44,6,78,0,21,0,16,6,7,9
O=c1[nH]cc(-c2ccc(O)cc2)c2sc(-c3ccncc3)cc12 [GSK1033723],1,14,6,26,16,0,5,10,18,0,0,0,4,21,10,0,0,23,0,3
Cl.Nc1n[nH]c2cc(-c3ccccn3)ccc12 [GSK2189892],47,0,24,0,0,4,6,0,5,12,15,0,26,0,29,0,0,0,0,0
COC(=O)c1cccc(NC(=O)NC2CCN(c3ccnc(NCc4ccc(F)cc4)n3)CC2)c1 [GSK1379860],22,0,6,0,0,5,0,25,19,8,7,0,7,0,18,0,0,9,3,0
CCN1CCN(CCCC(=O)Nc2n[nH]c3nc(-c4ccc(O)cc4)c(Br)cc23)CC1 [SB-731579],39,0,9,0,0,27,0,10,0,8,5,98.5,4,0,0,0,13,0,0,30
COc1ccc(Nc2nccc(N3CCC(NC(=O)c4cccc(C#N)c4)C3)n2)cc1 (stereo not shown) [GSK1379730],34,0,5,0,0,0,0,25,14,23,15,0,5,0,0,0,0,18,0,2
